Screening results (PubChem)
This is a sample that favours compounds with a hit; in the whole collection about 19% have one here.
HT1080 IDH1KD tx: kills HT-1080 cells with IDH1 knockdown. HT-1080 IDH1 knockdown viability, ATP luminescence, 48 h. Potency, µM (top dose mostly 46.1 µM), for inactives: top-dose activity, negative = toxicity, hits mostly cytotoxic. 360,000 tested, 2% active;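 also: potency is read from the fitted curve at half-maximal effect; 0% = DMSO wells and -100% = cell-free medium wells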
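Knockdown cells (IDH1KD HT-1080) received compounds 2 h after plating at 750 cells/well and were kept 48 h at 37 °C in 5% FBS RPMI. A CellTiter-Glo luminescence read gave % activity for curve fitting.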
HT1080-NT tox: kills 2HG-producing HT-1080-NT fibrosarcoma cells; HT-1080-NT fibrosarcoma viability, CellTiter-Glo ATP luminescence, 48 h; Potency, µM (series often up to 46.1 µM), inactives show at the top dose activity, negative = less viability, actives largely listed as cytotoxic; 360,000 tested, 1.6% active;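 also: NT is the 2HG producing partner of a matched IDH1 knockdown line; potency is read from the fitted curve at half-maximal effect; 0% = DMSO-treated cells and -100% = media-only wells without cells; nearly all actives have a fitted effect of over 55% in size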
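HT-1080-NT; 750 cells/well; 5% FBS RPMI; 48 h compound, 37 degrees C; CellTiter-Glo luminescence; curve fitting and curve-class assignment.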
TDP1 cell CPT: DT40-hTDP1 cell growth loss with CPT; 420,000 tested, 12% active; chicken DT40 Tdp1-/-;hTDP1 cells + 20 nM CPT, ATP luminescence, 48 h; Potency, µM (top dose mostly 46.2 µM), without a hit: top-dose activity change, negative = growth inhibition, most hits filed as inhibitors; also: potency is read from the fitted curve at half-maximal effect; nearly all actives have a fitted effect of over 55% in size
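Chicken DT40 Tdp1-/- cells stably complemented with human TDP1 were seeded at 400 cells/well in medium containing 20 nM camptothecin, exposed to pin-transferred compounds, and grown at 37 °C for at least 48 hr. Viability was read as ATP luminescence.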
IL-1B inflam inh: inhibitors of inflammasome signaling (IL-1 beta secretion) | THP-1 LPS/ATP IL-1B secretion, AlphaLISA, 16 h; active compounds read low | activity change, % at 57.5 µM | 360,000 tested, 4.7% active; in the data active = activity change below about -50%; inconclusive = mostly about -30% to -49%
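THP-1 cells pretreated 1 hr with compounds (up to 57.5 uM final), then stimulated with LPS (250 ng/mL final) plus ATP (1.25 mM final); secreted IL-1B measured by AlphaLISA after 16 hr, decreased signal indicating inhibition.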
TDP1 cell noCPT: qHTS for Inhibitors of human tyrosyl-DNA phosphodiesterase 1 (TDP1): qHTS in cells in absence of CPT | Potency, µM (top dose mostly 46.2 µM), for the others: at the top dose activity change, negative = growth inhibition, most hits filed as inhibitors | 420,000 tested, 15% active | DT40 Tdp1-/- hTDP1 cells, no CPT, ATP luminescence, 48 h; also: potency is read from the fitted curve at half-maximal effect; nearly all actives have a fitted effect of over 55% in size
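Camptothecin absent (DMSO only). Human TDP1-complemented DT40 knockout cells, 400 cells/well, 37 °C for minimum 48 hr; ATP measured via CellTiter-Glo, 30 min dark incubation, luminescence.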
Starred values were filed as active, the others as inactive; ? = inconclusive; . = no result shown; [ ] = dose if it differs, or a comment. Unless noted, calls follow the shape of the dose curve; as a rule, active = well fitted curve in the direction sought with a large enough effect; inconclusive = small, poorly fitted or top-dose-only effect, or another doubt; inactive = no such curve, though single readings can be large; an effect the other way counts as inactive or inconclusive. Unless noted, % is scaled to controls: 0 for no effect and ±100 for the full control effect.

SMILES | HT1080 IDH1KD tx | HT1080-NT tox | TDP1 cell CPT | IL-1B inflam inh | TDP1 cell noCPT
CCOc1ccc(C(=O)OCC(=O)NC2CCCC2)cc1OCC | -11.9% | -9.1% | 8.6% | 78.1 | -5.3%
COCCN1CCN(C(=O)c2cnn(-c3ncc4c(n3)-c3ccc(OC)cc3CC4)c2C2CC2)CC1 | . | . | 6.5%[9.04 µM] | . | -16.6%
Cc1cc(C)nc(-n2nc(C)cc2NC(=O)CN2CCc3ccccc3C2)n1 | 1.58µM* | ? | 10.3µM* | 23.1 | 23.1µM*
CO/N=C(\C(=O)N[C@@H]1C(=O)N2C(C(=O)[O-])=C(C[n+]3ccc(N)n3CCO)CS[C@H]12)c1csc(N)n1 | . | . | 3.4% | . | -6.6%
Cc1cc(N2CCN(S(=O)(=O)c3ccccc3)CC2)c2ccccc2n1 | ? | ? | 16.4µM* | -15.3 | 18.4µM*
Cc1cccc(N(CC(O)Cn2c3ccccc3c3ccccc32)S(=O)(=O)c2ccc(F)cc2)c1 (configuration not stated) | . | . | 20.6µM* | . | 8.2µM*
N/C(=N\OC(=O)c1ccc(=O)n(Cc2ccccc2)c1)c1ccccn1 | 2.3% | 1.8% | ? | 3.5 | ?
CC(C(=O)Nc1nc(-c2ccc(F)c(F)c2)cs1)N1C(=O)C2CC=CCC2C1=O (configuration not stated) | 2.0% | 2.1% | ? | -4.0 | 23.1µM*
CCn1c(C)cc(C(=O)CN2C(=O)c3ccccc3S2(=O)=O)c1C | -0.4% | 7.8% | 2.7% | -7.9 | -9.0%
COc1ccc(-c2csc(NC(=O)CSCC(=O)Nc3cc(C)on3)n2)c(OC)c1 | 2.2% | 1.3% | 29.1µM* | -8.3 | ?
CC(OC(=O)c1ccncc1)C(=O)Nc1cccc([N+](=O)[O-])c1 (configuration not stated) | 22.0% | 19.9% | 0.7% | 5.1 | -8.6%
COc1cccc(C2Nc3ccccc3NC3=C2C(=O)CC(C)(C)C3)c1 (configuration not stated) | 7.9% | 5.5% | -3.2% | -22.5 | -0.8%
CC1CCCC(C)N1C(=O)COC(=O)C1CCN(S(=O)(=O)c2c(Cl)cccc2Cl)CC1 (configuration not stated) | 1.5% | 8.1% | -4.1% | 6.0 | -8.8%
CCCC(=O)Nc1nc2ccc(OC)cc2s1 | -0.4% | 2.6% | 14.6µM* | 10.8 | ?
O=C1[C@H]2[C@@H](c3ccc(Cl)cc3)N3C(=O)N(c4cccc(F)c4)C(=O)[C@@]3(Cc3ccc(Cl)cc3)[C@H]2C(=O)N1C1CCCCC1 | 1.2% | -1.2% | ? | 4.2 | 16.4µM*
COc1ccc(Nc2c(-c3ccc(Cl)cc3)nc3cnccn23)cc1OC | . | . | -3.1% | . | ?
COc1ccc(-c2nc(Cn3c(SCc4ccccc4F)nc4ccncc43)c(C)o2)cc1 | ? | -21.6% | ? | 3.4 | 14.6µM*
Cc1[nH]n(-c2ccc([N+](=O)[O-])cc2)c(=O)c1C=NCCN1CCN(C(=O)c2ccccc2)CC1 | ? | ? | 10.3µM* | -5.9 | 10.3µM*
COc1cccc(CNC(=O)CSc2ccc(-c3sc(-c4ccccc4)nc3C)nn2)c1 | . | . | ? | . | 18.4µM*
CC(C)(C)c1ccc(OCC(=O)NCc2ccco2)c(Br)c1 | ? | ? | -92.4% | -26.7 | 23.1µM*
CC(=O)NC(c1cccc(F)c1)c1nc(-c2csc3ccccc23)cs1 (configuration not stated) | -16.4% | -24.4% | 23.1µM* | -10.9 | ?
Cc1ccc(C)n1-c1nnc(N2CCCC(C(=O)NCc3cccc(F)c3)C2)s1 (configuration not stated) | . | . | ? | . | -16.6%
CC1(C)CCC[C@]2(C)[C@H]3CC(=O)O[C@]3(C)CC[C@@H]12 | -0.3% | 3.6% | 6.9% | 3.3 | -26.1%
OCCN1CCOCCOc2ccccc2OCCOCC1 | 10.7% | 13.4% | 2.8% | 48.0 | -0.1%
COC(=O)c1ccc(Cn2cnc3cnccc32)cc1 | -4.4% | -14.4% | 0.3% | -14.3 | 0.9%
SMILES | HT1080 IDH1KD tx | HT1080-NT tox | TDP1 cell CPT | IL-1B inflam inh | TDP1 cell noCPT
CCOC(=O)c1c(NC(=O)COc2ccccc2F)sc2c1CC(C)(C)NC2(C)C | 8.2% | -0.5% | 9.2µM* | -25.7 | 13µM*
O=C(CCN1C(=O)C2C3C=CC(C3)C2C1=O)NCCc1ccccc1 (configuration not stated) | 17.0% | 12.7% | ? | 25.7 | 25.9µM*
COc1ccc(NC(=O)COc2cccc3c2OC(C)(C)C3)c(OC)c1 | -26.6% | -5.3% | ? | 7.8 | 16.4µM*
CCSc1nsc(NC(=O)Nc2ccc(F)cc2F)n1 | -27.7% | ? | 4.61µM* | -90.5* | 4.61µM*
Cc1ccc(NC(=S)N2CCCCCC2)cc1 | 11.3% | 13.3% | 7.9% | -5.4 | -4.4%
COc1ccc(OC)c(C2=NOC(C(=O)NCc3cccs3)C2)c1 (configuration not stated) | ? | -29.7% | ? | 39.1 | 7.31µM*
C[C@H](CO)N1C[C@H](C)[C@@H](CN(C)Cc2ccncc2)Oc2c(NC(=O)Cc3ccccc3)cccc2C1=O | 14.6µM* | ? | ? | 17.5 | ?
CCOC(=O)C1=NS(=O)(=O)NC(C)=C1 | 9.3% | 0.6% | -10.7% | 19.1 | -9.0%
COc1ccc(-c2cc3ccccc3oc2=O)cc1NC(=S)NC(=O)c1ccc2c(c1)OCCO2 | -4.0% | 7.9% | 11.6µM* | -14.8 | 9.2µM*
COc1cc(NC(=S)NCc2cccs2)cc(OC)c1 | 11.7% | 8.1% | ? | -9.2 | ?
COc1ccc(NC(=O)CN2C(=O)COc3ccc(S(=O)(=O)N4CCCCC4)cc32)c(OC)c1 | 5.1% | 18.8% | 14.6µM* | -54.0* | ?
Oc1ccccc1C1C=C(c2ccc3c(c2)OCO3)NC(c2cccc(Cl)c2)N1 (configuration not stated) | . | . | ? | . | 12.6µM*
CC(C)Oc1ccc(C(=O)CCN2CCOCC2)cc1 | -10.1% | -22.3% | 3.26µM* | 0.8 | 3.66µM*
CC(C)n1c(/C=C/c2ccccc2)nc2ccccc21 | 1.8% | 25.7% | -6.1% | -78.1* | ?
CC(C)Oc1ccc(C(=O)CCN2CCCCC2)cc1 | 1.0% | -5.3% | ? | -29.8 | ?
O=S(=O)(Nc1cccc(S(=O)(=O)N2CCCC2)c1)c1ccc(Cl)cc1 | 5.4% | -0.6% | -5.2% | 29.1 | 2.3%
